The structures appear in SMILES notation. ± gives the standard deviation.

What all share (details): modulator concentration 10 µM
In assay [1] the test system is RAW-Dual (murine macrophage reporter line). In words: NF-kB reporter (SEAP) activity fold change vs agonist alone; higher = enhanced NF-kB activity. An outline of the steps: (§1)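 RAW-Dual murine macrophage reporter cells were seeded at 50 000 per well in 384-well plates and pre-incubated 1 hour at 37 °C with compound pin-transferred to 10 μM final. After 1 hour, a PRR agonist was added and cells incubated overnight. Supernatant NF-κB (SEAP, QUANTI-Blue, 620 nm absorbance) and IRF (Lucia luciferase, QUANTI-Luc, luminescence) signals were divided by the mean agonist-only control on the same plate to give fold change. Two replicate plates were averaged, with errors by propagation.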

Assay [2] has the same test system. In words: IRF reporter (Lucia luciferase) activity fold change vs agonist alone; higher = enhanced IRF activity. An outline of the steps:
as §1

Assay [3] shares this test system. In words: viability score (confluency relative to resting cells, overnight) (fraction); higher = more viable, active = viable (0.7 or more). The gist of the method: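 RAW-Dual macrophages in 384-well plates were incubated overnight with compound, final concentration 10 μM. Confluency images from IncuCyte were processed in IncuCyte software into two masks covering all imaged wells. The viability score is each well's confluency relative to resting cells, and a compound met the cutoff when both masks exceeded 70% of resting cells.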

[4] abbreviates: agonist: CpG ODN 1826 0.5 ug/mL.

Take `Cc1ccc(N2C(=O)CC(Nc3ccc(N4CCOCC4)cc3)C2=O)cc1` (stereo unspecified): the NF-kB reporter in assay [1] (setting [4]) was 1.04 ± 0.11; in assay [1] (agonist: LPS 0.1 ug/mL) it was 1.09 ± 0.09; in assay [1] (agonist: MPLA […]) it was 0.823 ± 0.057. The IRF reporter in assay [2] (agonist: 3'3'-cGAMP 10 ug/mL) is 0.641 ± 0.016; in assay [2] (agonist: LPS 0.1 ug/mL) it was 1.2 ± 0.16; in assay [2] (agonist: MPLA […]), 0.908 ± 0.11. In assay [3], the viability score was 1.01 (active).
Regarding `FC(F)(F)c1nnc2ccc(NC3CCN(c4ncnc5c4CCCC5)CC3)nn12`, the figures for the NF-kB reporter in assay [1] (setting [4]), in assay [1] (agonist: LPS 0.1 ug/mL) and in assay [1] (agonist: MPLA […]) were 1.19 ± 0.096, 1.52 ± 0.13 and 1.79 ± 0.13, respectively. The IRF reporter in assay [2] (agonist: 3'3'-cGAMP 10 ug/mL) was 1.17 ± 0.086; in assay [2] (agonist: LPS 0.1 ug/mL), 1.46 ± 0.091; in assay [2] (agonist: MPLA […]), 1.4 ± 0.18. Besides, the viability score in assay [3] was 0.972 (active).
Regarding `CC(C)C1=CC2=CCC3C(C)(C(=O)O)CCCC3(C)C2CC1` (stereo unspecified), the NF-kB reporter came out at 0.962 ± 0.076 in assay [1] (setting [4]), 0.863 ± 0.065 in assay [1] (agonist: LPS 0.1 ug/mL) and 0.891 ± 0.085 in assay [1] (agonist: MPLA […]). For the same compound, the IRF reporter in assay [2] (agonist: 3'3'-cGAMP 10 ug/mL) was 0.93 ± 0.03; in assay [2] (agonist: LPS 0.1 ug/mL), 1.22 ± 0.2; in assay [2] (agonist: MPLA […]), 1.35 ± 0.33. For the same compound, the viability score in assay [3] was 1.05 (active).
Regarding `CN1c2ccccc2-c2ccccc2C12C=Cc1cc([N+](=O)[O-])ccc1O2` (stereo unspecified), the results for the NF-kB reporter in assay [1] (setting [4]), in assay [1] (agonist: LPS 0.1 ug/mL) and in assay [1] (agonist: MPLA […]) were 0.385 ± 0.021, 0.916 ± 0.1 and 0.879 ± 0.07, respectively. The IRF reporter in assay [2] (agonist: 3'3'-cGAMP 10 ug/mL) was determined as 1.09 ± 0.07; in assay [2] (agonist: LPS 0.1 ug/mL), 1.27 ± 0.2; in assay [2] (agonist: MPLA […]) it was 1.1 ± 0.12. The viability score in assay [3] was 0.999 (active).
In the case of `CC(C)n1cnc(S(=O)(=O)N2CCC(S(=O)(=O)Cc3ccccc3)CC2)c1`, the NF-kB reporter is 0.891 ± 0.05 in assay [1] (setting [4]), 0.891 ± 0.072 in assay [1] (agonist: LPS 0.1 ug/mL) and 1.02 ± 0.055 in assay [1] (agonist: MPLA […]). The results for the IRF reporter in assay [2] (agonist: 3'3'-cGAMP 10 ug/mL), in assay [2] (agonist: LPS 0.1 ug/mL) and in assay [2] (agonist: MPLA […]) were 1.06 ± 0.062, 1.3 ± 0.3 and 1.37 ± 0.34, respectively. In assay [3], the viability score is 1 (active).
As for `COc1cccc(-c2nnc(NC(=O)C3CC3)o2)c1`, the NF-kB reporter in assay [1] (setting [4]) was 1.21 ± 0.071; in assay [1] (agonist: LPS 0.1 ug/mL) it was 0.987 ± 0.096; in assay [1] (agonist: MPLA […]), 0.999 ± 0.037. For the same compound, the values for the IRF reporter in assay [2] (agonist: 3'3'-cGAMP 10 ug/mL), in assay [2] (agonist: LPS 0.1 ug/mL) and in assay [2] (agonist: MPLA […]) were 0.95 ± 0.055, 1.04 ± 0.057 and 1.11 ± 0.12, respectively. For the same compound, the viability score in assay [3] was 1 (active).
For the compound `N#CC(=Cc1ccc(-c2ccc(Cl)cc2)o1)C(N)=O`, the NF-kB reporter in assay [1] (setting [4]) was 0.783 ± 0.062; in assay [1] (agonist: LPS 0.1 ug/mL) it was 0.875 ± 0.14; in assay [1] (agonist: MPLA […]), 1.13 ± 0.1. Besides, the values for the IRF reporter in assay [2] (agonist: 3'3'-cGAMP 10 ug/mL), in assay [2] (agonist: LPS 0.1 ug/mL) and in assay [2] (agonist: MPLA […]) were 1.07 ± 0.049, 1.43 ± 0.1 and 1.63 ± 0.18, respectively. Besides, the viability score in assay [3] was 1.02 (active).
Consider `CC(C)CN(C[C@@H](O)[C@H](Cc1ccccc1)NC(=O)O[C@H]1CCOC1)S(=O)(=O)c1ccc(N)cc1`, for which the NF-kB reporter in assay [1] (setting [4]) was 1.51 ± 0.36; in assay [1] (agonist: LPS 0.1 ug/mL), 1.4 ± 0.43; in assay [1] (agonist: MPLA […]), 1.63 ± 0.097. Further, the IRF reporter in assay [2] (agonist: 3'3'-cGAMP 10 ug/mL) stood at 0.918 ± 0.028; in assay [2] (agonist: LPS 0.1 ug/mL), 1.29 ± 0.33; in assay [2] (agonist: MPLA […]), 1.22 ± 0.14. Also, the viability score in assay [3] is 0.998 (active).
Regarding `O=C(CCCCCN1C(=O)c2cccc3cccc(c23)C1=O)NCCO`, the results for the NF-kB reporter in assay [1] (setting [4]), in assay [1] (agonist: LPS 0.1 ug/mL) and in assay [1] (agonist: MPLA […]) were 0.954 ± 0.082, 1.01 ± 0.082 and 0.872 ± 0.074, respectively. Further, the IRF reporter was 0.886 ± 0.036 in assay [2] (agonist: 3'3'-cGAMP 10 ug/mL), 1.29 ± 0.086 in assay [2] (agonist: LPS 0.1 ug/mL) and 1.19 ± 0.14 in assay [2] (agonist: MPLA […]). For the same compound, in assay [3], the viability score is 1 (active).
In the case of `CC1SC(c2ccccc2)NC1=O` (stereo unspecified), the results for the NF-kB reporter in assay [1] (setting [4]), in assay [1] (agonist: LPS 0.1 ug/mL) and in assay [1] (agonist: MPLA […]) were 1.04 ± 0.08, 1.06 ± 0.065 and 0.952 ± 0.055, respectively. Further, the IRF reporter in assay [2] (agonist: 3'3'-cGAMP 10 ug/mL) worked out at 0.791 ± 0.026; in assay [2] (agonist: LPS 0.1 ug/mL), 1.42 ± 0.098; in assay [2] (agonist: MPLA […]), 1.2 ± 0.12. Further, the viability score in assay [3] was 0.999 (active).
With `O=S(=O)(c1ccc(F)cc1)N1CCC(c2nc3ccccc3[nH]2)CC1`, the NF-kB reporter in assay [1] (setting [4]) worked out at 1.19 ± 0.085; in assay [1] (agonist: LPS 0.1 ug/mL), 1.08 ± 0.082; in assay [1] (agonist: MPLA […]) it was 1.03 ± 0.028. Also, the results for the IRF reporter in assay [2] (agonist: 3'3'-cGAMP 10 ug/mL), in assay [2] (agonist: LPS 0.1 ug/mL) and in assay [2] (agonist: MPLA […]) were 0.913 ± 0.033, 1.01 ± 0.093 and 0.997 ± 0.15, respectively. In assay [3], the viability score was 0.964 (active).
As to `Cc1ccc(C2C=C(c3ccccc3)Nc3ncnn32)cc1` (stereo unspecified), the values for the NF-kB reporter in assay [1] (setting [4]), in assay [1] (agonist: LPS 0.1 ug/mL) and in assay [1] (agonist: MPLA […]) were 0.956 ± 0.089, 1.07 ± 0.12 and 0.893 ± 0.064, respectively. Besides, the results for the IRF reporter in assay [2] (agonist: 3'3'-cGAMP 10 ug/mL), in assay [2] (agonist: LPS 0.1 ug/mL) and in assay [2] (agonist: MPLA […]) were 1.1 ± 0.056, 1.13 ± 0.11 and 1.23 ± 0.35, respectively. Besides, the viability score in assay [3] was 0.982 (active).
Take `CN(C(=NS(=O)(=O)c1ccccc1)c1ccccc1)c1ccc(O)cc1`: the NF-kB reporter is 1.05 ± 0.19 in assay [1] (setting [4]), 1.39 ± 0.11 in assay [1] (agonist: LPS 0.1 ug/mL) and 1.16 ± 0.096 in assay [1] (agonist: MPLA […]). Moreover, the values for the IRF reporter in assay [2] (agonist: 3'3'-cGAMP 10 ug/mL), in assay [2] (agonist: LPS 0.1 ug/mL) and in assay [2] (agonist: MPLA […]) were 0.968 ± 0.063, 1.2 ± 0.26 and 1.24 ± 0.2, respectively. The viability score in assay [3] is 1.01 (active).
